This note sets out measurements from the OligoGym collection.
Further: reference of the scale not given here.

In the first experiment the target is NRN1. Nature of the experiment: pooled miR-30 sensor sort-seq; sequence = guide strand. To be noted: shRNA.
Sequence TTCTTTTCTCAGTTTATCCCAC registered a sensor-assay potency score (higher = more potent) of -0.535. Turning to TCGTCTTGTCGTCCAGGCCCTG, the sensor-assay potency score (higher = more potent) is -1.79. For the sequence TTATCCCACATATCTTTCGCCC, the sensor-assay potency score (higher = more potent) is -1.13.

TCAGTGAAATATATCTGCCGTT: the sensor-assay potency score (higher = more potent) was -1. Regarding TCTTGATGTTCGTCTTGTCGTC, the sensor-assay potency score (higher = more potent) is -0.712. Regarding TTGTCGTCCAGGCCCTGCGGGT, the sensor-assay potency score (higher = more potent) was -1.62. Same read-out and setting: the figure for TTCGTCTTGTCGTCCAGGCCCT is -0.542. In turn, ATCAGTGAAATATATCTGCCGT gave a sensor-assay potency score (higher = more potent) of -0.0404.

In turn, TTGATGTTCGTCTTGTCGTCCA gave a sensor-assay potency score (higher = more potent) of 0.18. The sequence TTGAAGACCGCATCGCACTTGC displayed a sensor-assay potency score (higher = more potent) of 0.325. Still for that read-out and setting: the figure for TTGGATGTTGAGGTTTTTGGAT is -0.637; for TGATGTTCGTCTTGTCGTCCAG it is -0.489.

The target in another experiment is NRTN. Described as above. Particulars: shRNA.
Consider TCCTCGTAGGCCGTCGGGCGGC, for which the sensor-assay potency score (higher = more potent) is -1.9. The sequence TATCTCAGTACAGTTATCGCGA yielded a sensor-assay potency score (higher = more potent) of 0.0428. On to TCTCAGTACAGTTATCGCGAGA, for which the sensor-assay potency score (higher = more potent) was -1.15. The sequence AACAGCACCGTCTCGTCGGACG returned a sensor-assay potency score (higher = more potent) of -1.59.

Take ATGGACAGCACGGAGCTGCAGA: the sensor-assay potency score (higher = more potent) was -1.37. On the same count and under the same terms, as for TGCACCGTGTGGTAGCGGCTGT, the figure is -1.01; as for TGGCGCAGTCGTCGCAGCCCGA, -1.96; as for TCGTCGCAGCCCGAGGTCGTAG, -1.65. Take TAGCGGAACAGCACCGTCTCGT: the sensor-assay potency score (higher = more potent) is -0.209.

In the case of TCGTCCTCGTAGGCCGTCGGGC, the sensor-assay potency score (higher = more potent) is -1.36.

For the next experiment, the target named is NRXN1. Described as above. To be noted: shRNA.
As for ATTGTTGCAAGCACACACCTTG, the sensor-assay potency score (higher = more potent) was -0.22. TTGAACTTCAGCCATTTGCCGG displayed a sensor-assay potency score (higher = more potent) of -0.927. TATTTCTATACAAGTGTCCATT: the sensor-assay potency score (higher = more potent) is -1.16.

TATCATTGAGGTTATAGCCAGC: the sensor-assay potency score (higher = more potent) was -0.792. For TAAAGATATATGTCGTCCCAGG, the sensor-assay potency score (higher = more potent) was -1.02.

In turn, TTTGTGTCAATCTTTACAGTGT displayed a sensor-assay potency score (higher = more potent) of 0.163. The sequence TATTTTTATATACAACCTCTTT returned a sensor-assay potency score (higher = more potent) of -1.15.

On to TAGAATTAATCCATCTAGGGAT, for which the sensor-assay potency score (higher = more potent) was -0.432. Consider TAAGTTTATATTATGTCTCAGA, for which the sensor-assay potency score (higher = more potent) is -0.557. Sequence TTTTGAGACAAGTCGTAGCAGA registered a sensor-assay potency score (higher = more potent) of -0.143. TTTCTTTAGCTACTCCTCCTAT registered a sensor-assay potency score (higher = more potent) of -0.523. Consider AAGATTGACATAATCAGCCGAT, for which the sensor-assay potency score (higher = more potent) is 0.46.

In a further experiment the target is NT5C3L. The experiment is described as above. Particulars: shRNA.
TAGAGCACTGACATGCTGTGGT: the sensor-assay potency score (higher = more potent) was 0.517.

TAGCCCGTTGACCACATCCAGA displayed a sensor-assay potency score (higher = more potent) of -1.7. Still for that read-out and setting: the figure for TTTCCATTATATGCAAACCTGC is -1.3; for TATCTGAAACTTCTGAATCTTC it is -0.418; for TTGGACTCTCTAACCACCTGGG it is 0.443. TGGAACACTTTCATCTGTCGGA gave a sensor-assay potency score (higher = more potent) of -0.0202.
